In PubChem BioAssay (NCI):
Compounds without any hit were thinned out: in the full panel of roughly 83,000, 20% have a hit.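 Single-concentration screen, 48 h exposure, 96-well plates. Endpoint: percent growth. Below 10 = active.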 Active and inactive are the calls of the source.

Key:
Assay in all cases: NCI-60 one-dose screen, 48 h (100 = growth as untreated, 0 = no growth, -100 = all killed)
Conditions in all cases: 10 µM unless noted
SK-MEL-2 melanoma = system: SK-MEL-2 melanoma
EKVX NSCLC = system: EKVX NSCLC
SN12C renal = system: SN12C renal
UO-31 renal = system: UO-31 renal
TK-10 renal = system: TK-10 renal
ACHN renal = system: ACHN renal
A498 renal = system: A498 renal
CCRF-CEM leukemia = system: CCRF-CEM leukemia
MOLT-4 leukemia = system: MOLT-4 leukemia
SR leukemia = system: SR leukemia
RPMI-8226 leukemia = system: RPMI-8226 leukemia
OVCAR-8 ovarian = system: OVCAR-8 ovarian
OVCAR-5 ovarian = system: OVCAR-5 ovarian
OVCAR-4 ovarian = system: OVCAR-4 ovarian
SK-OV-3 ovarian = system: SK-OV-3 ovarian
IGROV1 ovarian = system: IGROV1 ovarian
OVCAR-3 ovarian = system: OVCAR-3 ovarian
HS 578T breast = system: HS 578T breast
NCI/ADR-RES ovarian = system: NCI/ADR-RES ovarian
T-47D breast = system: T-47D breast

Measured: growth

CN1CCN(CC#CCOC(=O)CNC(=O)[C@]23CCC(C)(C)C[C@H]2C2=CC[C@@H]4[C@@]5(C)CC[C@H](O)C(C)(C)[C@@H]5CC[C@@]4(C)[C@]2(C)CC3)CC1
active: SR leukemia 7.96%
inactive: SK-MEL-2 melanoma 95.4% | EKVX NSCLC 89.1% | SN12C renal 82.2% | UO-31 renal 63% | TK-10 renal 109% | ACHN renal 92.5% | A498 renal 69.4% | CCRF-CEM leukemia 85.6% | MOLT-4 leukemia 70.7% | RPMI-8226 leukemia 76.8% | OVCAR-8 ovarian 81.3% | OVCAR-5 ovarian 101% | OVCAR-4 ovarian 105% | SK-OV-3 ovarian 86.2% | IGROV1 ovarian 90.4% | OVCAR-3 ovarian 94.6% | HS 578T breast 95.5% | NCI/ADR-RES ovarian 87.6% | T-47D breast 75.5%

COc1ccccc1C(=O)/C=C/c1cc2cccc(OC)c2[nH]c1=O
inactive: SK-MEL-2 melanoma 20% | OVCAR-5 ovarian 13.1% | OVCAR-4 ovarian 15.4% | SK-OV-3 ovarian 16.3% | HS 578T breast 39.3% | T-47D breast 11.3%
active: EKVX NSCLC 7.34% | SN12C renal -0.142% | UO-31 renal -48.6% | TK-10 renal 3.12% | ACHN renal 4% | A498 renal -15% | CCRF-CEM leukemia -4.86% | MOLT-4 leukemia 7.38% | SR leukemia -1.87% | RPMI-8226 leukemia -14.5% | OVCAR-8 ovarian -5.37% | IGROV1 ovarian 2.88% | OVCAR-3 ovarian -9.01% | NCI/ADR-RES ovarian 3.01%

CCc1c(C(=O)N[C@@H](C(=O)OCc2ccccc2)C(C)O)[nH]c2ccc(Cl)cc12 (stereo not given in full)
inactive: SK-MEL-2 melanoma 106% | EKVX NSCLC 73.8% | SN12C renal 66.6% | UO-31 renal 11.7% | TK-10 renal 33.6% | A498 renal 67.7% | CCRF-CEM leukemia 79.6% | MOLT-4 leukemia 91.5% | SR leukemia 35.1% | RPMI-8226 leukemia 82.7% | OVCAR-8 ovarian 59.2% | OVCAR-5 ovarian 69.1% | SK-OV-3 ovarian 59.3% | IGROV1 ovarian 46.3% | OVCAR-3 ovarian 29.4% | HS 578T breast 40.6% | NCI/ADR-RES ovarian 68.2% | T-47D breast 47.5%
active: ACHN renal 8.62% | OVCAR-4 ovarian -46.9%

N#CC1C(c2ccc(Cl)cc2)=Nc2c(c(-c3ccccc3)nn2-c2ccccc2)C12C(=O)Nc1ccc(Cl)cc12 (stereo not given)
inactive: SK-MEL-2 melanoma 71.3% | EKVX NSCLC 40.1% | SN12C renal 60.2% | UO-31 renal 22.6% | TK-10 renal 47.8% | ACHN renal 36.6% | A498 renal 60.3% | CCRF-CEM leukemia 19.2% | MOLT-4 leukemia 15.3% | SR leukemia 36.5% | RPMI-8226 leukemia 24.7% | OVCAR-8 ovarian 64.6% | OVCAR-5 ovarian 65.2% | OVCAR-4 ovarian 34.4% | SK-OV-3 ovarian 68.6% | IGROV1 ovarian 42.1% | OVCAR-3 ovarian 49.7% | HS 578T breast 51.4% | NCI/ADR-RES ovarian 67.6% | T-47D breast 46.7%

COc1cc(/C=C/C(=O)/C=C/c2cc3ccc(Cl)cc3[nH]c2=O)ccc1O
inactive: SK-MEL-2 melanoma 89.1% | EKVX NSCLC 94.4% | SN12C renal 63.9% | UO-31 renal 60.3% | TK-10 renal 98% | ACHN renal 64.8% | A498 renal 78.8% | CCRF-CEM leukemia 23% | MOLT-4 leukemia 30.3% | SR leukemia 10.8% | OVCAR-5 ovarian 103% | OVCAR-4 ovarian 68% | SK-OV-3 ovarian 105% | IGROV1 ovarian 40.7% | OVCAR-3 ovarian 42.4% | HS 578T breast 73.8% | NCI/ADR-RES ovarian 41% | T-47D breast 88.8%
active: RPMI-8226 leukemia 4.64% | OVCAR-8 ovarian 6.97%

O=C1CCc2ccccc2N1
inactive: SK-MEL-2 melanoma 101% | EKVX NSCLC 75.5% | SN12C renal 99.1% | UO-31 renal 90.3% | TK-10 renal 88.2% | ACHN renal 100% | A498 renal 111% | CCRF-CEM leukemia 107% | MOLT-4 leukemia 110% | SR leukemia 93.5% | RPMI-8226 leukemia 106% | OVCAR-8 ovarian 105% | OVCAR-5 ovarian 103% | OVCAR-4 ovarian 94.7% | SK-OV-3 ovarian 108% | IGROV1 ovarian 98.4% | OVCAR-3 ovarian 102% | HS 578T breast 103% | NCI/ADR-RES ovarian 101% | T-47D breast 109%

CCOC(=O)CC[C@H](NC(=O)c1ccc(NC)c2ccccc12)C(=O)OCC
inactive: SK-MEL-2 melanoma 106% | EKVX NSCLC 89.4% | SN12C renal 90.3% | UO-31 renal 93.8% | TK-10 renal 90.6% | ACHN renal 98.8% | A498 renal 91% | CCRF-CEM leukemia 91.2% | MOLT-4 leukemia 98.6% | SR leukemia 101% | RPMI-8226 leukemia 91.2% | OVCAR-8 ovarian 94.7% | OVCAR-5 ovarian 101% | OVCAR-4 ovarian 104% | SK-OV-3 ovarian 92.8% | IGROV1 ovarian 105% | OVCAR-3 ovarian 102% | HS 578T breast 105% | NCI/ADR-RES ovarian 104% | T-47D breast 93.8%

Cc1ccc(CS/C(=C\c2ccc([N+](=O)[O-])cc2)C(=O)c2ccc(F)cc2)cc1
active: CCRF-CEM leukemia 5.04% | MOLT-4 leukemia 3.17% | SR leukemia 0.11% | RPMI-8226 leukemia -18.3% | HS 578T breast 8.91%
inactive: SK-MEL-2 melanoma 74.5% | EKVX NSCLC 64% | SN12C renal 45.9% | UO-31 renal 46.7% | TK-10 renal 91.7% | ACHN renal 60.1% | A498 renal 89.4% | OVCAR-8 ovarian 57.1% | OVCAR-5 ovarian 97.7% | OVCAR-4 ovarian 60.6% | SK-OV-3 ovarian 79.2% | IGROV1 ovarian 58.5% | OVCAR-3 ovarian 60.1% | NCI/ADR-RES ovarian 49.6% | T-47D breast 49.6%

CCC[S@](=O)c1ccc2nc(NC(=O)OC)[nH]c2c1
inactive: SK-MEL-2 melanoma 99.2% | EKVX NSCLC 95.3% | SN12C renal 100% | UO-31 renal 96.8% | TK-10 renal 91.7% | ACHN renal 103% | A498 renal 95.1% | CCRF-CEM leukemia 96.2% | MOLT-4 leukemia 79.6% | SR leukemia 75.3% | RPMI-8226 leukemia 96.4% | OVCAR-8 ovarian 84.9% | OVCAR-5 ovarian 101% | OVCAR-4 ovarian 104% | SK-OV-3 ovarian 74.5% | IGROV1 ovarian 97.1% | OVCAR-3 ovarian 104% | HS 578T breast 102% | NCI/ADR-RES ovarian 106% | T-47D breast 87.7%

COc1cccc(C(=O)OCCn2nc3c4c(cccc42)C(=O)c2ccccc2-3)c1O
active: OVCAR-3 ovarian 3.88%
inactive: SK-MEL-2 melanoma 78.7% | EKVX NSCLC 56.1% | SN12C renal 41.5% | UO-31 renal 62.6% | TK-10 renal 85.5% | ACHN renal 56.6% | A498 renal 81.7% | CCRF-CEM leukemia 18.3% | MOLT-4 leukemia 29.7% | SR leukemia 21.2% | RPMI-8226 leukemia 30% | OVCAR-8 ovarian 56.7% | OVCAR-5 ovarian 69.3% | OVCAR-4 ovarian 59.8% | SK-OV-3 ovarian 120% | IGROV1 ovarian 44.9% | HS 578T breast 20.1% | NCI/ADR-RES ovarian 22.5% | T-47D breast 40.8%

CN1CCN(C(=O)[C@@]2(C)CC[C@]3(C)CC[C@]4(C)C(=CC[C@@H]5[C@@]6(C)CC[C@H](OC(=O)c7cccnc7)C(C)(C)[C@@H]6CC[C@]54C)[C@@H]3C2)CC1
inactive: SK-MEL-2 melanoma 101% | EKVX NSCLC 76.3% | SN12C renal 80.4% | UO-31 renal 74.1% | TK-10 renal 116% | ACHN renal 77.7% | A498 renal 92.1% | MOLT-4 leukemia 31.9% | OVCAR-8 ovarian 60.2% | OVCAR-5 ovarian 78.7% | OVCAR-4 ovarian 35.2% | SK-OV-3 ovarian 79.3% | IGROV1 ovarian 88.2% | OVCAR-3 ovarian 80.9% | HS 578T breast 76.8% | NCI/ADR-RES ovarian 77.6% | T-47D breast 57.6%
active: CCRF-CEM leukemia 1.45% | SR leukemia -26.9% | RPMI-8226 leukemia 6.97%

O=[N+]([O-])c1ccc(Oc2ccc(-c3ccccc3)cc2)cc1
inactive: SK-MEL-2 melanoma 103% | EKVX NSCLC 85.1% | SN12C renal 96.6% | UO-31 renal 79.5% | TK-10 renal 88.5% | ACHN renal 101% | A498 renal 84.5% | CCRF-CEM leukemia 78.3% | MOLT-4 leukemia 70.4% | SR leukemia 77.8% | RPMI-8226 leukemia 75.2% | OVCAR-8 ovarian 92.1% | OVCAR-5 ovarian 99.2% | OVCAR-4 ovarian 69.6% | SK-OV-3 ovarian 92.6% | IGROV1 ovarian 85.3% | OVCAR-3 ovarian 99.3% | HS 578T breast 93.2% | NCI/ADR-RES ovarian 91.8% | T-47D breast 60.6%

Cc1cccc2nc3c(n12)C(=O)C(=O)c1ccccc1-3
inactive: SK-MEL-2 melanoma 81.2% | EKVX NSCLC 64.1% | SN12C renal 37.1% | UO-31 renal 55.8% | TK-10 renal 125% | ACHN renal 69.4% | A498 renal 81.3% | CCRF-CEM leukemia 91.9% | MOLT-4 leukemia 81.1% | SR leukemia 88.2% | RPMI-8226 leukemia 44.9% | OVCAR-8 ovarian 46.9% | OVCAR-5 ovarian 104% | OVCAR-4 ovarian 83.1% | SK-OV-3 ovarian 79.5% | IGROV1 ovarian 44.7% | OVCAR-3 ovarian 54% | HS 578T breast 75.2% | NCI/ADR-RES ovarian 50.3% | T-47D breast 62.5%

C=C1C(=O)O[C@H]2[C@H]1CC/C(COC(=O)c1cn(C)c3ccccc13)=C\CC[C@@]1(C)O[C@@H]21
active: SK-MEL-2 melanoma -60% | EKVX NSCLC -29.1% | SN12C renal -40.3% | UO-31 renal -93.5% | TK-10 renal -75.2% | ACHN renal -82.7% | CCRF-CEM leukemia 1.59% | MOLT-4 leukemia -0.986% | SR leukemia -9.81% | RPMI-8226 leukemia -29.5% | OVCAR-8 ovarian -20.5% | OVCAR-5 ovarian -25.5% | OVCAR-4 ovarian -33.6% | IGROV1 ovarian -47.6% | OVCAR-3 ovarian -72.1% | NCI/ADR-RES ovarian 3.25% | T-47D breast -56.3%
inactive: A498 renal 65.4% | SK-OV-3 ovarian 63% | HS 578T breast 12.7%

O=C1[C@@H](OS(=O)(=O)CC(F)(F)F)[C@H](c2ccc(F)cn2)N1c1cc2c3ccccc3ccc2c2ccccc12
inactive: SK-MEL-2 melanoma 89.9% | EKVX NSCLC 87.6% | SN12C renal 80.7% | UO-31 renal 62.1% | TK-10 renal 88.4% | ACHN renal 76.3% | A498 renal 83.6% | RPMI-8226 leukemia 25.1% | OVCAR-8 ovarian 78.6% | OVCAR-5 ovarian 104% | OVCAR-4 ovarian 86.3% | SK-OV-3 ovarian 95.8% | IGROV1 ovarian 70% | OVCAR-3 ovarian 49.3% | HS 578T breast 68.3% | NCI/ADR-RES ovarian 72.2% | T-47D breast 84.9%
active: CCRF-CEM leukemia 9.13% | MOLT-4 leukemia 0.0781% | SR leukemia 4.47%
